A short description of assay [1]: ATG_GLI_CIS: Attagene CIS-FACTORIAL HepG2 Assay for human Zinc Finger Protein GLI1 (AID 2282945). As to conditions: HepG2, Attagene cis-factorial reporter mRNA, GLI element; actives raise or lower the signal. The method in brief: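 Bidirectional curve fits relative to DMSO, using reporter mRNA levels from RT-PCR plus capillary electrophoresis. Cells were HepG2 transiently carrying cis-regulated reporter constructs, harvested 24 h after dosing.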

Assay [2] has as its target Bile acid receptor (Homo sapiens) (UniProt Q96RI1). The assay is described as follows: ATG_IR1_CIS: Attagene CIS-FACTORIAL HepG2 Assay for human Nuclear Receptor Subfamily 1 Group H Member 4 (NR1H4), IR1 submotif (AID 2282946). As to conditions: IR1 reporter transcription, actives raise or lower the signal. The procedure, abridged: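 Cells (human HepG2) carry transiently transfected cis-promoter reporter transcription units. Compounds are incubated 24 h, total RNA is reverse-transcribed and amplified, and labelled fragments are resolved by capillary electrophoresis. Curves use DMSO as baseline.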

A short description of assay [3]: ATG_ISRE_CIS: Attagene CIS-FACTORIAL HepG2 Assay for human Interferon Regulatory Factor 1 (IRF1) binding to an Interferon-Stimulated Response Element (ISRE) (AID 2282948). As to conditions: HepG2 ISRE cis-reporter (Attagene), mRNA transcription readout; actives raise or lower the signal. The procedure, abridged: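 Transfected HepG2 (multiple reporter transcription units, cis elements) dosed 24 h. RNA → oligo(dT) RT → PCR → 6-FAM primer extension → HpaI → CE. DMSO = negative control/baseline.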

Assay [4] in a line: ATG_M_32_CIS: Attagene CIS-FACTORIAL HepG2 Assay for M32 Transcription Factor (Internal Marker) (AID 2282949).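 Note: background control marker of the multiplexed CIS panel rather than a real target.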 The note with it: HepG2 Attagene cis-factorial M32 reporter, mRNA; actives raise or lower the signal. The procedure, abridged: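 Internal background marker read-out: RT-PCR/capillary electrophoresis fluorescence of reporter transcripts from transiently transfected HepG2 cells after 24 h chemical exposure. Activity fitted bidirectionally relative to DMSO negative control.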

Assay [5] can be described thus: ATG_M_06_CIS: Attagene CIS-FACTORIAL HepG2 Assay for M06 Transcription Factor (Internal Marker) (AID 2282950). The note with it: HepG2 Attagene CIS-FACTORIAL M06 internal marker reporter; actives raise or lower the signal. The method in brief: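 Measured 24 h post-dosing in transiently transfected HepG2 cells, this internal-marker endpoint reports reporter mRNA via RT-PCR with fluorescent primer extension and capillary electrophoresis. DMSO served as negative control and baseline for bidirectional fitting.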

In assay [6] the target is Hypoxia-inducible factor 1-alpha (Homo sapiens) (UniProt Q16665). The assay is described as follows: ATG_HIF1a_CIS: Attagene CIS-FACTORIAL HepG2 Assay for human Hypoxia Inducible Factor 1 (HIF1A) (AID 2282951). As to conditions: HepG2 Attagene cis-factorial HIF1a reporter transcription; actives raise or lower the signal. The procedure, abridged:
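Transient MRTU transfection of human HepG2 liver cells, 24 h compound treatment, then total RNA isolation, oligo(dT) reverse transcription, PCR amplification, fluorescent labelling and capillary electrophoresis of reporter fragments. Gain or loss relative to DMSO.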

Assay [7] deals with Heat shock factor protein 1 (Homo sapiens) (UniProt Q00613). The assay is described as follows: ATG_HSE_CIS: Attagene CIS-FACTORIAL HepG2 Assay for human Heat Shock Transcription Factor 1 (HSE) (AID 2282953). As to conditions: HepG2 HSE cis-reporter, Attagene RNA transcription; actives raise or lower the signal. The procedure, abridged: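 Reporter mRNA induction in HepG2 is measured 24 h after dosing, using transiently transfected multiplexed cis-regulated reporter units. Signal comes from capillary electrophoresis of labelled RT-PCR products, with DMSO as negative control.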

Assay [8] in a line: ATG_MRE_CIS: Attagene CIS-FACTORIAL HepG2 Assay for human Metal Responsive Element (MRE) (AID 2282954). The note with it: HepG2 MRE cis-reporter transcription, Attagene multiplex; actives raise or lower the signal. The procedure, abridged: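 After a 24 h chemical exposure, transiently transfected HepG2 cells yield RNA whose reporter sequences are amplified, FAM-labelled and sized by capillary electrophoresis. Curves are fitted bidirectionally relative to DMSO.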

The nature of assay [9]: ATG_PBREM_CIS: Attagene CIS-FACTORIAL HepG2 Assay for human Phenobarbital-responsive Enhancer Module (PBREM) (AID 2282955). As to conditions: HepG2 PBREM cis-reporter, Attagene multiplexed transcription; actives raise or lower the signal. The procedure, abridged:
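Endogenous transcription factors in human liver HepG2 cells drive a PBREM cis-element reporter, whose transcript level after 24 h treatment is quantified by RT-PCR with capillary electrophoresis; activity fitted in both directions against DMSO.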

The target in assay [10] is Paired box protein Pax-6 (Homo sapiens) (UniProt P26367). The assay is described as follows: ATG_Pax6_CIS: Attagene CIS-FACTORIAL HepG2 Assay for human Paired Box 6 (PAX6) (AID 2282956). As to conditions: HepG2 CIS-FACTORIAL PAX6 reporter transcription, RNA readout; actives raise or lower the signal. The method in brief: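 Transient MRTU transfection of HepG2 → compound exposure 24 h → TriZol RNA, oligo(dT) RT → PCR, 6-FAM primer extension, HpaI cut → capillary electrophoresis; activity fitted both directions against DMSO.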

The nature of assay [11]: ATG_PXRE_CIS: Attagene CIS-FACTORIAL HepG2 Assay for human Pregnane X Receptor Element (PXRE) (AID 2282957). The note with it: HepG2 Attagene CIS-FACTORIAL PXRE reporter, mRNA; actives raise or lower the signal. The procedure, abridged: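 Cis-element reporter mRNA in human hepatoma HepG2 cells is measured 24 h post-dosing by RT-PCR, primer-extension labeling and capillary electrophoresis; gain or loss of signal is fitted relative to DMSO.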

Assay [12] can be described thus: ATG_PPRE_CIS: Attagene CIS-FACTORIAL HepG2 Assay for human Peroxisome Proliferator-activated Response Element (PPRE) (AID 2282958). The note with it: HepG2 PPRE cis-element reporter, Attagene transcription factor profiling; actives raise or lower the signal. The method in brief:
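HepG2, transient MRTU transfection (cis promoter elements, endogenous TFs). 24 h dosing. RNA → oligo(dT) RT → PCR → 6-FAM primer extension → HpaI digest → CE. Bidirectional fit vs DMSO.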

The nature of assay [13]: ATG_RORE_CIS: Attagene CIS-FACTORIAL HepG2 Assay for human RAR-related Orphan Receptor Element (RORE) (AID 2282959). As to conditions: HepG2 Attagene cis-factorial RORE reporter, mRNA; actives raise or lower the signal. The method in brief: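 Transient MRTU transfection of human HepG2 liver cells (FuGene 6); 24 h compound exposure; TriZol RNA, oligo(dT) RT, PCR, FAM labeling, HpaI cut, CE fragment analysis. DMSO = negative control/baseline.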

The nature of assay [14]: ATG_Sox_CIS: Attagene CIS-FACTORIAL HepG2 Assay for human SRY-box transcription factor (SOX) (AID 2282960). The note with it: HepG2 Attagene cis-factorial SOX reporter, mRNA; actives raise or lower the signal. The method in brief: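 Endogenous factor activity in human liver HepG2 cells carrying transfected cis-regulated reporter units. RNA taken 24 h post-dose, reverse-transcribed, PCR-amplified and sized by capillary electrophoresis. Gain or loss of signal fitted relative to DMSO.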

Assay [15] concerns the target Transcription factor Sp1 (Homo sapiens) (UniProt P08047). The assay is described as follows: ATG_Sp1_CIS: Attagene CIS-FACTORIAL HepG2 Assay for human Specificity Protein 1 (Sp1) (AID 2282961). The note with it: HepG2 Sp1 cis-reporter transcription, actives raise or lower the signal. The procedure, abridged: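 Transient MRTU-transfected HepG2, 24 h compound exposure. Total RNA → oligo(dT) RT → PCR of reporter → 6-FAM primer extension → HpaI digest → CE. Endpoint fitted both directions vs DMSO.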

A short description of assay [16]: ATG_SREBP_CIS: Attagene CIS-FACTORIAL HepG2 Assay for human Sterol Regulatory Element Binding (SREBP) (AID 2282962). As to conditions: HepG2 Attagene cis-factorial SREBP reporter, mRNA; actives raise or lower the signal. The method in brief:
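Transfected HepG2 (cis-regulated reporter library, endogenous TFs) → compound 24 h → total RNA → oligo(dT) RT → reporter-specific PCR → FAM primer extension, HpaI cut → CE fluorescence. Fit bidirectional vs DMSO.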

The target of assay [17] is Signal transducer and activator of transcription 3 (Homo sapiens) (UniProt P40763). The assay is described as follows: ATG_STAT3_CIS: Attagene CIS-FACTORIAL HepG2 Assay for human Signal Transducer and Activator of Transcription 3 (STAT3) (AID 2282963). The note with it: HepG2, Attagene cis-factorial STAT3 reporter transcription; actives raise or lower the signal. The method in brief:
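After a 24 h compound incubation, total RNA from MRTU-transfected HepG2 cells was converted to cDNA and reporter sequences PCR-amplified, labelled and profiled by capillary electrophoresis. Gain and loss of signal were referenced to DMSO.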

The nature of assay [18]: ATG_TA_CIS: Attagene CIS-FACTORIAL HepG2 Assay for human TA Basal Promoter (AID 2282964). As to conditions: HepG2 Attagene CIS-factorial TA basal promoter reporter; actives raise or lower the signal. The procedure, abridged: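 Cis-factorial format in HepG2: reporters report endogenous factors, not chimeric Gal4 fusions. After 24 h treatment, reporter transcripts were measured by RT-PCR-capillary electrophoresis fluorescence, analysed bidirectionally versus DMSO.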

Assay [19] can be described thus: ATG_GRE_CIS: Attagene CIS-FACTORIAL HepG2 Assay for human Glucocorticoid Response Elements (GRE) (AID 2282947). As to conditions: HepG2 GRE cis-reporter, Attagene multiplex mRNA; actives raise or lower the signal. The procedure, abridged:
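Assay uses human hepatoma HepG2 cells transfected with cis-promoter reporter units, exposed 24 h. mRNA from reporters detected by RT-PCR plus capillary electrophoresis; DMSO serves as negative control and baseline.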

Assay [20] concerns the target Hepatocyte nuclear factor 6 (Homo sapiens) (UniProt Q9UBC0). Nature of the assay: ATG_HNF6_CIS: Attagene CIS-FACTORIAL HepG2 Assay for human Hepatocyte Nuclear Factor 6 (HNF6) (AID 2282952). As to conditions: HepG2 Attagene cis-factorial HNF6 reporter transcription; actives raise or lower the signal. The procedure, abridged: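 Transiently transfected HepG2 cells expressing cis-regulated reporter transcription units were exposed to chemical for 24 h in a 24-well format. Reporter transcript abundance was determined by fluorescence capillary electrophoresis.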

The source made the active and inactive calls. Rule for the calls: active = hit-call score of the fitted dose curve at least 0.9, where 1 is the maximum; inactive = score below 0.9.

Sequence of Heat shock factor protein 1 (Homo sapiens) (Q00613 whole entry, looked up): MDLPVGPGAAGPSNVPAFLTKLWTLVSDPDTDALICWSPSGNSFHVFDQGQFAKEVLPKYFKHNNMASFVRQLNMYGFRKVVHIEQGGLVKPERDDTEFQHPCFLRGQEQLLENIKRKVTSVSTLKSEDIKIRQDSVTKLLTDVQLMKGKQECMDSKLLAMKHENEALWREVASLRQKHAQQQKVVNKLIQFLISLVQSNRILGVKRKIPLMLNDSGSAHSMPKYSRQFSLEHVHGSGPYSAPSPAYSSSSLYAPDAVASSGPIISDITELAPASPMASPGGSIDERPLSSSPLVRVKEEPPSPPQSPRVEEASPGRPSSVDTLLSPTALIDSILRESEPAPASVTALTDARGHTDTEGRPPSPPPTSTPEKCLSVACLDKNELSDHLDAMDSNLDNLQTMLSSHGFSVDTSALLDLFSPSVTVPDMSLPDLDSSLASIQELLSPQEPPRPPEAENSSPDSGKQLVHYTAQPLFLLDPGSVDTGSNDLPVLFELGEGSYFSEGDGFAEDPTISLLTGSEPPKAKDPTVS
Sequence of Paired box protein Pax-6 (Homo sapiens) (P26367 whole entry, looked up): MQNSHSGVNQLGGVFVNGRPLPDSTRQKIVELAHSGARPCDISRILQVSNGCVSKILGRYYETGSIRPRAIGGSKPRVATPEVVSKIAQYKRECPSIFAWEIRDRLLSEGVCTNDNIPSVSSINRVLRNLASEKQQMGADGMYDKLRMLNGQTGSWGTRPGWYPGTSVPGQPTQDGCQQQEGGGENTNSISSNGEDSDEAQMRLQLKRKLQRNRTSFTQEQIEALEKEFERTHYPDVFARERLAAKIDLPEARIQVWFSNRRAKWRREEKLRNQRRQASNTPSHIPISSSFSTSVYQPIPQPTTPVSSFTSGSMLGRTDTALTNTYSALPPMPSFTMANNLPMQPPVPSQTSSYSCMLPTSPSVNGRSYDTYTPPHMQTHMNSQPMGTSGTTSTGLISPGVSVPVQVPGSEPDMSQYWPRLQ
Sequence of Transcription factor Sp1 (Homo sapiens) (P08047 whole entry, looked up): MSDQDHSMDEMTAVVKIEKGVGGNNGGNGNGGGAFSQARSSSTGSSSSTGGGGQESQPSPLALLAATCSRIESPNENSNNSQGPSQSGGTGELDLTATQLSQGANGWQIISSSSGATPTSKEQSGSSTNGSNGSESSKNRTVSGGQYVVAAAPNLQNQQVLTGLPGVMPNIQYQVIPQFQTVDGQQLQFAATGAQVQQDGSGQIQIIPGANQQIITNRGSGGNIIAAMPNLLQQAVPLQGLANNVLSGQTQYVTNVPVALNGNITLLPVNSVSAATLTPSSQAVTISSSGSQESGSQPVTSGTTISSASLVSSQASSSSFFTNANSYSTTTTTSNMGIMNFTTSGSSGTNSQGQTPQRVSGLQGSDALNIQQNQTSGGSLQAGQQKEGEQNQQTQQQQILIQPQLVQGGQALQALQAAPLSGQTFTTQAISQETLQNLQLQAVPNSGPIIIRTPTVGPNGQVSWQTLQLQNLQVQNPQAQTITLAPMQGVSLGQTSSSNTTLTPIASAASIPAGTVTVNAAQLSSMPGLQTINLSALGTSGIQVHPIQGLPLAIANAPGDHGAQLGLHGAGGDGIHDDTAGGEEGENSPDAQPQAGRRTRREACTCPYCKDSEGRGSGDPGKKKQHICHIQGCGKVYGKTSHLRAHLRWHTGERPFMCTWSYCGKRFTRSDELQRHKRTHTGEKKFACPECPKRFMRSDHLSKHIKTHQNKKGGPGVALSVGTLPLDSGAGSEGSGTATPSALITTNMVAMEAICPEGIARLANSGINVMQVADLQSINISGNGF
Sequence of Hypoxia-inducible factor 1-alpha (Homo sapiens) (Q16665 whole entry, looked up, the tested form may be a part): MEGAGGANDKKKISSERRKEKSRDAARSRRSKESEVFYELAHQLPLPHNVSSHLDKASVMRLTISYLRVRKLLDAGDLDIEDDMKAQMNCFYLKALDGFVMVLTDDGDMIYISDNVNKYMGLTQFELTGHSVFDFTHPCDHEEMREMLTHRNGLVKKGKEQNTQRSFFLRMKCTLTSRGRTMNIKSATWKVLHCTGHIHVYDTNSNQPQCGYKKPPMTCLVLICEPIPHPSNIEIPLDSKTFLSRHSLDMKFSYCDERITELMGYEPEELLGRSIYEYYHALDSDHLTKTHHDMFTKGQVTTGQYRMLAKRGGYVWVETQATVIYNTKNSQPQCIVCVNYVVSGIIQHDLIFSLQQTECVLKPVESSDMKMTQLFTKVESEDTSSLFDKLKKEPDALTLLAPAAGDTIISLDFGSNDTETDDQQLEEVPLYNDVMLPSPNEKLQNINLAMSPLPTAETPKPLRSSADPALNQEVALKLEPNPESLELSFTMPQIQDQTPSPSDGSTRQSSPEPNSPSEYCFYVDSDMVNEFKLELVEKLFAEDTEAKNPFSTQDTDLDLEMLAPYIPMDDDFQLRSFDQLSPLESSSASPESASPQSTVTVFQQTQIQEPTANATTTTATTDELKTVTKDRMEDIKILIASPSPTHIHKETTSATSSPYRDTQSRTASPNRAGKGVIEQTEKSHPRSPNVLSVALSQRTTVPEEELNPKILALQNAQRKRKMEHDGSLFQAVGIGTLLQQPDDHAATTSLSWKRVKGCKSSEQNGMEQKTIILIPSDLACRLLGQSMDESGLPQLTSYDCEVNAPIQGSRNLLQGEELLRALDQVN
Sequence of Hepatocyte nuclear factor 6 (Homo sapiens) (Q9UBC0 whole entry, looked up): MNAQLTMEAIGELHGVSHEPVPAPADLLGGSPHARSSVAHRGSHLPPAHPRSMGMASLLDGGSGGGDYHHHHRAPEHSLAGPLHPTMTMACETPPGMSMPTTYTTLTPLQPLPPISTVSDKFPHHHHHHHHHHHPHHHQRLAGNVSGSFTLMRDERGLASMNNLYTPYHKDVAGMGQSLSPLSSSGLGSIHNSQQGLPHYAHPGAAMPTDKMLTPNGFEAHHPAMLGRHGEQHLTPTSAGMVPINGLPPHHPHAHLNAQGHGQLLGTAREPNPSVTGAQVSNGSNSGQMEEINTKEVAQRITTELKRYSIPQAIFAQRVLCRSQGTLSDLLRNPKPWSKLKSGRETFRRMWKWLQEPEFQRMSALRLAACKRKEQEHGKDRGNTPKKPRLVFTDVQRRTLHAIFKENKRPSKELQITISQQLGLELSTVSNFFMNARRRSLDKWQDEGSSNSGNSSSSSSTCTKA
Sequence of Signal transducer and activator of transcription 3 (Homo sapiens) (P40763 whole entry, looked up): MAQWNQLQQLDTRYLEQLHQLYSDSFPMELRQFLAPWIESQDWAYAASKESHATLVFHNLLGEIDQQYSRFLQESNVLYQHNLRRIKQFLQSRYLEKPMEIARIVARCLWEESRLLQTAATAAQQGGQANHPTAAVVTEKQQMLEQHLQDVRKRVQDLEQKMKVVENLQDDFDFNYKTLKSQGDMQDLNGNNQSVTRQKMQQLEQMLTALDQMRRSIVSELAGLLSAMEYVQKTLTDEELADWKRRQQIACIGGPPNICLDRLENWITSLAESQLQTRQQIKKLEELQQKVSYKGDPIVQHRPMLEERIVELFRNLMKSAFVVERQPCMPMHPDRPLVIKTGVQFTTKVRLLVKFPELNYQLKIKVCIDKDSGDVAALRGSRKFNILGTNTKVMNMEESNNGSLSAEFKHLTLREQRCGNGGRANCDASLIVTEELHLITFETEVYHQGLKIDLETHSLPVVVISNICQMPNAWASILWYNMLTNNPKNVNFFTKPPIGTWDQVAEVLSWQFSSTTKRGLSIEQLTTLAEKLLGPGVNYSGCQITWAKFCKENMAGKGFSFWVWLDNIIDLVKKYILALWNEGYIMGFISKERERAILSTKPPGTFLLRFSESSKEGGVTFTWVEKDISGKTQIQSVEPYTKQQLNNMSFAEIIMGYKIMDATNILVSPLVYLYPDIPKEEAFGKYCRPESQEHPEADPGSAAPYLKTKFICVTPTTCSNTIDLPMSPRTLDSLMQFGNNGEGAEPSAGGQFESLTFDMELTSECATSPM
Sequence of Bile acid receptor (Homo sapiens) (Q96RI1 whole entry, looked up, the tested form may be a part): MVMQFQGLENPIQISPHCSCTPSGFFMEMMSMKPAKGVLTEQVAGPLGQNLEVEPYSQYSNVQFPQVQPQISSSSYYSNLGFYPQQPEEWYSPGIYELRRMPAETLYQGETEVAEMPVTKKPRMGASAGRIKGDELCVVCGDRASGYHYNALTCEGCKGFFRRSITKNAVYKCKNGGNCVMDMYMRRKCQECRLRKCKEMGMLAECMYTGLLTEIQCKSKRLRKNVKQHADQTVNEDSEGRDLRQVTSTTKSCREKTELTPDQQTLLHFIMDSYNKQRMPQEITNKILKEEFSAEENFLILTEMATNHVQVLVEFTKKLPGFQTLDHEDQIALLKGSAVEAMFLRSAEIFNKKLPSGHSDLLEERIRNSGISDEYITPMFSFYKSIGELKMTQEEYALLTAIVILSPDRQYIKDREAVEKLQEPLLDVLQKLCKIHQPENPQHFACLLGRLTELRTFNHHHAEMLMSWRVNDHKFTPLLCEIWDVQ

In the case of `FC(F)(F)C(F)(F)C(F)(F)C(F)(F)C(F)(F)C(F)(F)CCI`, the compound was called inactive in assay [1], in [2], in [3], in assay [4], in [5] and in [6]. Further, the outcome in [7], in assay [8], in [9], in [10], in [11] and in assay [12] was inactive. Moreover, the result in assay [13], in assay [14], in assay [15], in assay [16], in assay [17] and in assay [18] was inactive.

As to `Clc1cc(Cl)c(Cl)cc1Cl`, the call in assay [1], in [19], in assay [3], in assay [4], in [5] and in assay [6] was inactive. Further, the outcome in [20], in [7], in [8], in [10], in assay [11] and in [12] was inactive. In addition, the outcome in assay [13], in assay [14], in assay [15], in [16], in assay [17] and in [18] was inactive.

As to `CCOC(=O)CCC(=O)OCC`, the result in assay [1], in assay [19], in assay [3], in assay [4], in assay [5] and in [6] was inactive. Further, the result in assay [20], in [7], in assay [8], in assay [9], in assay [10] and in assay [12] was inactive. For the same compound, the compound was classed as inactive in assay [13], in assay [14], in assay [15], in assay [16], in [17] and in [18]. Also, the AC50 in assay [11] is 47.8 µM (active).

As to `CC(C)c1ccc(C(=O)N=C(N)N)cc1S(C)(=O)=O`, the result in assay [1], in assay [19], in [3], in [4], in assay [5] and in assay [6] was inactive. The outcome in assay [20], in assay [7], in assay [8], in assay [9], in assay [10] and in [13] was inactive. Also, the outcome in [14], in [15], in assay [16], in [17] and in [18] was inactive.
